In the supplement of paper PMC5499739:
Whole data set: some 16,000 sequences, median “Z-score” near -0.37, cut for the highest 2% near 3.2. Only a selection was taken, and the highest values are over-represented in it overall.

The sequences below were run on RBM10 RRM1-ZnF (GST-tagged construct) (assay: RNAcompete 7-mer binding Z-score; higher = stronger binding preference).
Method: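 RNAcompete: 20 pmol GST-tagged RBM10 RNA-binding constructs were incubated with a designed RNA pool of about 241,000 sequences up to 41 nt (1.5 nmol) on glutathione beads for 30 min at 4 °C and washed. Bound RNAs were identified by microarray hybridisation. Each RNA 7-mer is scored by a one-sided Z-score of its enrichment, computed over probes that contain the 7-mer within longer pool sequences.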

Row | Sequence | RNAcompete 7-mer binding Z-score
1 | GGAUAGG | 4.11
2 | GCAUUCA | -0.396
3 | GGUGGCA | 2.02
4 | GUGUAAA | 0.618
5 | CAUGGAG | 1.48
6 | UAAUGGG | 2.84
7 | UGGGUUU | 2.64
8 | UUUGCUC | -0.867
9 | AUUCAAA | -0.662
10 | UAAGGUA | 1.5
11 | GAGGUAA | 2.23
12 | AAAGGCG | 1.21
13 | AGCAAUC | -0.435
14 | AUCGGUG | 0.894
15 | GGAUGGA | 4.23
16 | CGGAGAA | 1.36
17 | UAAGGUG | 2.16
18 | GAGCGAC | 0.192
19 | GGGGAUC | 2.29
20 | GGAGGGU | 3.97
21 | UAAGGAU | 1.42
22 | GAAGACG | 1.09
23 | UCCCUUU | -0.912
24 | AUGGGCG | 2.86

Row | Sequence | RNAcompete 7-mer binding Z-score
25 | GGGGUUG | 3.76
26 | CUAUGGU | -0.116
27 | CGUAGGU | 0.949
28 | UGGGGAC | 3.17
29 | GGGGAUA | 3.45
30 | UUGGGGC | 1.95
31 | GGGAUAC | 2.5
32 | CAGGGCG | 2.02
33 | CGGGUGG | 3.64
34 | GGGUGAA | 3.87
35 | UAAGGGG | 3.27
36 | CAGGGUA | 2.99
37 | GAAGGUA | 3.84
38 | CGUGAGG | 1.35
39 | GUCCAUA | -0.623
40 | AGCGGGU | 3.07
41 | GCAGGGU | 3.43
42 | UAUGGCA | 0.413
43 | UGGUGUG | 2.77
44 | AGGGGGU | 3.09
45 | GGGUAAA | 3.98
46 | AAGAAGA | 1.11
47 | UAGGGUU | 3.33
48 | CCGGGGG | 1.54

Row | Sequence | RNAcompete 7-mer binding Z-score
49 | AAACGGU | 1.16
50 | CCUACCU | -0.766
51 | AAAUGGU | 2.86
52 | AGGGGGC | 1.83
53 | GUGGGUA | 3.53
54 | ACAGAAG | 0.595
55 | GAGUGGU | 2.46
56 | GUAGGAG | 3.43
57 | GGGCGAG | 3.37
58 | GUUACCG | -0.0999
59 | GGUUAGG | 4.59
60 | GGAGGCU | 1.41
61 | GGGAUGU | 3.21
62 | GAAGGGA | 4.52
63 | CAUAAGG | 0.335
64 | AGUUAGU | -0.0642
65 | GACGGGU | 2.36
66 | GGGCAGG | 3.39
67 | UAGGAGG | 2.77
68 | CGUGGGA | 2.33
69 | AAUGCGC | -0.428
70 | GCAAGGG | 3.46
71 | ACUCUUU | -0.844
72 | GUGGGAU | 3.68

Row | Sequence | RNAcompete 7-mer binding Z-score
73 | AGCGGAU | 3.22
74 | CUGGGAU | 1.11
75 | GGUUACA | 1.26
76 | CAGGUUG | 2.04
77 | GUGGGGA | 4.7
78 | CGAAGGA | 1.62
79 | UUUGGGG | 2.72
80 | CGAGGGC | 1.06
81 | UUGGGAU | 2
82 | CUGUUAA | -0.779
83 | GGAGGGA | 4.01
84 | GGGCUCA | 0.485
85 | GAGAAGA | 1.22
86 | UGGGGUA | 3.56
87 | UACGGAA | 0.699
88 | UAGAACU | -0.155
89 | AGACAGG | 1.59
90 | CGUAUUU | -0.769
91 | AUGCGUU | -0.405
92 | UGUGGGA | 2.87
93 | GCGGUUA | 1.32
94 | UAGGUUG | 2.09
95 | GCCUGCU | -0.724
96 | UGGAGGG | 4.07

Row | Sequence | RNAcompete 7-mer binding Z-score
97 | GCGGGAA | 2.66
98 | CUACAUG | -0.591
99 | CGGUGAA | 0.595
100 | UAUAUAA | -0.519
101 | AAUUUCG | -0.607
102 | GGGUUAC | 2.16
103 | CGACAAC | -0.542
104 | AUCUAAC | -0.681
105 | UGAAGCG | 0.608
106 | GUGGGGC | 3.52
107 | AUCACAU | -0.457
108 | GACCAUU | -0.915
109 | UAUGCCC | -0.6
110 | ACGAGGG | 3.35
111 | GUUGAGG | 3.36
112 | GUUCUAA | -0.552
113 | AAGGGCA | 2.78
114 | AUAGGGU | 3.61
115 | GAGGGAC | 2.06
116 | UGGGGCU | 2.3
117 | UGAAGGU | 2.57
118 | ACGCCAU | -0.665
119 | AUGGGAC | 2.09
120 | GGGGUGA | 4.16

Row | Sequence | RNAcompete 7-mer binding Z-score
121 | GCAGGAA | 1.77
122 | AGGGGAC | 2.18
123 | AAACCAG | -0.324
124 | UACAGGU | 0.881
125 | UGUAAAG | 0.173
126 | UUACGCU | -0.5
127 | AGUAUUC | -0.493
128 | CGUUACU | -0.558
129 | AGGAAGU | 1.06
130 | GGGAUUC | 1.12
131 | GUAGGGC | 2.49
132 | AGCUAAG | -0.035
133 | GAAUCGG | 1.41
134 | ACGCCGC | -0.633
135 | AAAAGCG | 0.378
136 | AUAGGGA | 2.86
137 | AGCAUUC | -0.694
138 | UGUCCAC | -0.558
139 | AGGGUCA | 1.14
140 | GUCCGAC | -0.662
141 | GGGGAAC | 2.42
142 | GGGAUGA | 4.17
143 | AGGGGUU | 2.52
144 | AGAGUGG | 2.81

Row | Sequence | RNAcompete 7-mer binding Z-score
145 | ACUGGGU | 2.06
146 | AACAGAA | -0.0447
147 | AUAAGGA | 2.08
148 | CUAGCUG | -0.386
149 | CCAAGAC | -0.646
150 | AAAGGGC | 2.62
151 | GCCGUUA | -0.607
152 | UUGUUUG | 0.0138
153 | UUUCGAA | -0.678
154 | UGCCGAC | -0.652
155 | GGGGCGU | 2.64
156 | ACAUGGA | 1.7
157 | GAGCGGC | 1.44
158 | GAAACGU | -0.00246
159 | CCCCAAA | -0.6
160 | ACAUCCC | -0.587
161 | CAGCAAG | -0.0804
162 | GAGCAUU | -0.353
163 | CCAGUCC | -0.789
164 | GAUAUAU | -0.178
165 | CAAGGAU | 1.36
166 | UAUGGGC | 1.47
167 | UUGGGAA | 2.12
168 | GGGAGGC | 2.92

Row | Sequence | RNAcompete 7-mer binding Z-score
169 | AAUGGGA | 4.35
170 | GCGGGUA | 2.88
171 | AUGAGGG | 3.84
172 | CAAUGUC | -0.75
173 | CCGAAGC | -0.61
174 | CAGGGUU | 2.15
175 | GAGUGUA | 0.972
176 | UGAAUAG | 0.387
177 | UAUGGGA | 2.85
178 | AAGGGUA | 4.59
179 | GGUAUGG | 4.22
180 | AGGGACG | 2.13
181 | CGCCUAA | -0.694
182 | AACCCCA | -0.483
183 | GAGGGAG | 3.2
184 | GGUGGGU | 3.78
185 | UCCGAUG | -0.464
186 | GUGGAAC | 1.61
187 | CACAAAA | -0.581
188 | GUGGAGG | 3.91
189 | GUCGCUA | -0.243
190 | GGUCGGU | 1.24
191 | GACGGGG | 3.13
192 | GGGGAAU | 3.41

Row | Sequence | RNAcompete 7-mer binding Z-score
193 | AUGAGGU | 1.9
194 | UUCCGGC | -0.649
195 | CCGAAGG | 0.179
196 | CUGGAUC | -0.311
197 | UGGAUAG | 2.48
198 | CGUGGGU | 2.81
199 | CACGGGA | 1.5
200 | GUCAGCU | -0.425
201 | UUCCAUC | -0.675
202 | CGUCUGC | -0.759
203 | UUAAAAA | -0.444
204 | AGGGCAG | 2.11
205 | AUGGGUC | 2.19
206 | AUAGGGC | 1.72
207 | GGAUAGA | 2.61
208 | CUUGGGU | 1.38
209 | UAGGGUA | 3.47
210 | UGUUGUC | -0.574
211 | CGACGGG | 1.62
212 | UAGAAGG | 3.12
213 | AUACAUA | -0.269
214 | CAUCCGC | -0.847
215 | CAGGUGA | 1.49
216 | AAUUAUA | -0.464

Row | Sequence | RNAcompete 7-mer binding Z-score
217 | UCCCUGG | -0.24
218 | GGAGGUA | 3.28
219 | AACGGGA | 3.45
220 | UGAAGGC | 1
221 | UUGGGGG | 3.56
222 | AGCUCUA | -0.629
223 | UGAAGAA | 0.228
224 | GGGGGUC | 2.18
225 | CUUAGUG | -0.282
226 | ACGGGUU | 2.65
227 | CGAAUGG | 1.29
228 | CGUGGUG | 1.52
229 | GUGAAGG | 3.74
230 | GAAGUGG | 3.46
231 | AGUAGGU | 1.68
232 | CGGAUGA | 1.15
233 | AACUCUA | -0.854
234 | AAUGGAG | 3.43
235 | CAAGGGG | 2.79
236 | UGGAUGA | 2.17
237 | GUCUGAC | -0.529
